SMILES strings stand for the structures.

One assay concerns the target Bromodomain-containing protein 4 (Homo sapiens) (UniProt O60885). As to conditions: Compound concentration 20.0 uM, Protein concentration 2.0 uM, Result type QC Liability.
Regarding `CS(=O)(=O)N1CCCC(NC(=O)[C@H](CCC2CCCCC2)NC(=O)c2ccc(CNC(=O)c3cnc4ccccn34)cc2)C1` (stereo partly drawn), the ΔTm amounted to 0.345 c.

Take `CN(c1ncccc1CNc1ccnc(-c2nc3c(F)c(Cl)ccc3[nH]2)n1)S(C)(=O)=O`: the ΔTm is -0.76 c.

Consider `CN(C)C(=O)c1ccc(-c2cc(C(=O)N[C@@H]3CCc4ccccc43)no2)cc1O`, for which the ΔTm is -0.51 c.

In the case of `O=C(NCCCN1CCOC1=O)c1cnc(NCc2cc(Br)ccc2Br)nc1NC1CCCC1`, the ΔTm turned out to be 0 c.

The next assay concerns the target T1, Transcription intermediary factor 1-alpha (Homo sapiens) (UniProt O15164).
T1 sequence (whole entry): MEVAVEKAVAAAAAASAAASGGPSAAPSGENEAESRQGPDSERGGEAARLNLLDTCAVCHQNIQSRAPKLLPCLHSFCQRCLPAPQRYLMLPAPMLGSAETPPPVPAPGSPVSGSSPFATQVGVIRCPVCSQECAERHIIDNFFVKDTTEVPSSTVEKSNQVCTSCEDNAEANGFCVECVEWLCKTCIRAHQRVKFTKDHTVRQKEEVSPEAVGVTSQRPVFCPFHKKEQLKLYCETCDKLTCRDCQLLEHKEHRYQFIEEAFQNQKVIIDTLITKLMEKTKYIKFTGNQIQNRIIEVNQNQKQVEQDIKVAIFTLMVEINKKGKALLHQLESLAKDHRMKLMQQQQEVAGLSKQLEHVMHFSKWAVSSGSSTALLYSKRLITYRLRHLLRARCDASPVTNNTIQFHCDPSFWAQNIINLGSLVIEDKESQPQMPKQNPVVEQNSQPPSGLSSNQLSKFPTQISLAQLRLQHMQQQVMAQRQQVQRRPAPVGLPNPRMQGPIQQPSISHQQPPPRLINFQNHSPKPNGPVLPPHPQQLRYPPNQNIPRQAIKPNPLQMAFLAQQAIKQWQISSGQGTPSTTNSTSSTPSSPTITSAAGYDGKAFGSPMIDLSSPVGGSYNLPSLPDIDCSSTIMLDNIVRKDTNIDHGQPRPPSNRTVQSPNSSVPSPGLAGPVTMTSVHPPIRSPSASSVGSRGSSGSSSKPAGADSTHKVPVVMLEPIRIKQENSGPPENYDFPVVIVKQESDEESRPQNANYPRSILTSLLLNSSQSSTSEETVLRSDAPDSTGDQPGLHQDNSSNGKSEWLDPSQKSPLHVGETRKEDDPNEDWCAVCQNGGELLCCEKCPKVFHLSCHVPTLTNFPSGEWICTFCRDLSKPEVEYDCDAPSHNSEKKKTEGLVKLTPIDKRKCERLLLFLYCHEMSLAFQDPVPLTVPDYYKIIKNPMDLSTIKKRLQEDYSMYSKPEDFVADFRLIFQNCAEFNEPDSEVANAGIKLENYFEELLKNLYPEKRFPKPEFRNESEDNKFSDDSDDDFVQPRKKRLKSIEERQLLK
The following applies: Compound concentration 20.0 uM, Protein concentration 2.0 uM, Result type QC Liability.
As to `CS(=O)(=O)N1CCCC(NC(=O)[C@H](CCC2CCCCC2)NC(=O)c2ccc(CNC(=O)c3cnc4ccccn34)cc2)C1` (stereo partly drawn), the ΔTm came out at 0.0818 c.

With `CN(c1ncccc1CNc1ccnc(-c2nc3c(F)c(Cl)ccc3[nH]2)n1)S(C)(=O)=O`, the ΔTm is -0.07 c.

For `CN(C)C(=O)c1ccc(-c2cc(C(=O)N[C@@H]3CCc4ccccc43)no2)cc1O`, the ΔTm was -0.594 c.

Take `O=C(NCCCN1CCOC1=O)c1cnc(NCc2cc(Br)ccc2Br)nc1NC1CCCC1`: the ΔTm turned out to be 0 c.

The values are drawn from ChEMBL document CHEMBL5058541.
